Measured potencies and affinities stand elsewhere.
system: Candida albicans; conditions: Concentration 32 ug.mL-1; ASSAY_TEST Inhibition of Fungal Growth; detection method Absorption (OD530)

Compound	Inhibition [%]
Cc1cc(C)cc(NC(=O)Cn2nc3ccc(-c4ccc(C)c(C)c4)nn3c2=O)c1	21.88
Cc1ccc(-c2ccc3nn(Cc4c(F)cccc4Cl)c(=O)n3n2)cc1	-0.59
CC(C)c1nnc2c(=O)n(CC(=O)Nc3ccccc3)c3ccccc3n12	3.67
O=C(Cn1nc2c(SC3CCCCC3)nccn2c1=O)Nc1cccc(Br)c1	26.25
COc1ccc(-c2cc3c4nn(CC(=O)Nc5ccccc5OC)c(=O)n4ccn3n2)cc1	0.94
COc1ccccc1N1CCN(C(=O)CSc2nnc3c(=O)n(-c4ccc(F)cc4)ccn23)CC1	1.66
Cc1ccc(Cl)cc1NC(=O)CSc1nnc2n(CC3CCCO3)c(=O)c3sccc3n12 (stereo not given)	-1.49
O=c1c2nn(Cc3cccc(F)c3)c(=O)n2ccn1-c1ccccc1	1.62
Cc1nnc2c(=O)n(CC(=O)Nc3cccc(Cl)c3)c3ccccc3n12	-0.29
CCc1nnc2ccc(S(=O)(=O)N(Cc3ccccc3)c3ccccc3)cn12	2.38
Cc1ccc(Oc2nccn3c(=O)n(CC(=O)NCc4cccs4)nc23)cc1	2.18
CCOc1ccc(-n2ccn3c(SCC(=O)Nc4cccc(Cl)c4)nnc3c2=O)cc1	2.64
CN(C(=O)Cn1nc2nc(Nc3ccc(F)cc3)ccn2c1=O)c1ccccc1	3.9
Cc1ccc(NC(=O)Cn2nc3c4cc(-c5ccc(C)c(C)c5)nn4ccn3c2=O)cc1C	4.1
Cc1cc(C)c(NC(=O)Cn2nc3c(Sc4ccccc4)nccn3c2=O)c(C)c1	5.92
Cc1ccc(-c2ccc3nn(Cc4ccc5c(c4)OCO5)c(=O)n3n2)cc1C	1.11
COCCCNC(=O)CSc1nnc2c(=O)n(Cc3ccccc3F)ccn12	4.29
COc1ccccc1CNC(=O)CSc1nnc2c3cc(-c4ccc(C)cc4)nn3ccn12	-1.83
COc1ccc(NC(=O)Cn2nc3ccc(-c4ccccc4)nn3c2=O)cc1OC	3.57
Cc1nnc2c(S(=O)(=O)N(Cc3cccc(F)c3)c3ccc(C(C)C)cc3)cccn12	6.76

Compound	Inhibition [%]
COc1ccc(-c2cc3c4nnc(SCC(=O)N(C)c5ccccc5)n4ccn3n2)cc1	32.67
COc1ccccc1Cn1c(=O)c2sccc2n2c(=O)n(CC(=O)c3ccc(C)cc3C)nc12	8
CCOc1ccccc1NC(=O)Cn1nc2c(Sc3ccccc3)nccn2c1=O	-0.33
COc1ccccc1-n1ccn2c(SCc3ccccc3C)nnc2c1=O	3.95
Cc1nnc2c(S(=O)(=O)N(Cc3cccc(Cl)c3)c3ccc(F)c(F)c3)cccn12	2.06
CC(=O)c1ccc(N2CCN(C(=O)CCc3nnc4c5cc(-c6ccccc6)nn5ccn34)CC2)cc1	3.08
COc1ccc(N(Cc2cccc(Cl)c2)S(=O)(=O)c2ccc3nnc(C)n3c2)cc1	5
CCCNC(=O)CSc1nnc2c(=O)n(-c3ccc(F)cc3)ccn12	2.11
COc1ccc(-c2cc3c4nn(CC(=O)Nc5ccc(C)c(F)c5)c(=O)n4ccn3n2)cc1	28.75
CC(C)(C)Sc1ccc2nn(CC(=O)N3CCN(c4ccc(F)cc4)CC3)c(=O)n2n1	3.9
COc1ccc(-c2cc3c4nnc(SCC(=O)Nc5cccc(C#N)c5)n4ccn3n2)cc1	13.14
O=c1c2sccc2n2c(=O)n(Cc3ccc(Br)cc3)nc2n1Cc1cccs1	49.64
COc1ccc(CCn2c(=O)c3sccc3n3c(=O)n(CC(=O)c4ccccc4)nc23)cc1OC	0.73
Cc1ccc(-c2cc3c4nn(CC(=O)NC5CCCC5)c(=O)n4ccn3n2)cc1C	6.8
Cc1cc2nn(CC(=O)Nc3ccc(F)cc3F)c(=O)n2c(Nc2ccc(F)c(C)c2)n1	11.92
COc1ccc(-c2noc(Cn3nc4ccc(-c5ccccc5)nn4c3=O)n2)cc1OC	4.81
CC(C)Cn1c(=O)c2sccc2n2c(=O)n(CC(=O)NC(C)(C)C)nc12	-0.9
COc1cccc(-c2nc(CSc3nc4ccccc4n4c(C(C)C)nnc34)c(C)o2)c1OC	-0.24
O=C(Cn1nc2nc(Nc3ccc(F)cc3)ccn2c1=O)N1CCOCC1	2.63
CSc1cccc(NC(=O)Cn2nc3ccc(SC4CCCCC4)nn3c2=O)c1	0.23

system: Cryptococcus neoformans; conditions: Concentration 32 ug.mL-1; ASSAY_TEST Inhibition of Fungal Growth; detection method Resazurin; Absorption (OD600-OD570); plate type 384well; NBS; CORNING #3640

Compound	Inhibition [%]
Cc1cc(C)cc(NC(=O)Cn2nc3ccc(-c4ccc(C)c(C)c4)nn3c2=O)c1	-18.49
Cc1ccc(-c2ccc3nn(Cc4c(F)cccc4Cl)c(=O)n3n2)cc1	-15.06
CC(C)c1nnc2c(=O)n(CC(=O)Nc3ccccc3)c3ccccc3n12	-25.44
O=C(Cn1nc2c(SC3CCCCC3)nccn2c1=O)Nc1cccc(Br)c1	-20.18
COc1ccc(-c2cc3c4nn(CC(=O)Nc5ccccc5OC)c(=O)n4ccn3n2)cc1	-14.32
COc1ccccc1N1CCN(C(=O)CSc2nnc3c(=O)n(-c4ccc(F)cc4)ccn23)CC1	-8.01
Cc1ccc(Cl)cc1NC(=O)CSc1nnc2n(CC3CCCO3)c(=O)c3sccc3n12 (stereo not given)	-15.54
O=c1c2nn(Cc3cccc(F)c3)c(=O)n2ccn1-c1ccccc1	-10.61
Cc1nnc2c(=O)n(CC(=O)Nc3cccc(Cl)c3)c3ccccc3n12	-13.95
CCc1nnc2ccc(S(=O)(=O)N(Cc3ccccc3)c3ccccc3)cn12	-7.97
Cc1ccc(Oc2nccn3c(=O)n(CC(=O)NCc4cccs4)nc23)cc1	-8.11
CCOc1ccc(-n2ccn3c(SCC(=O)Nc4cccc(Cl)c4)nnc3c2=O)cc1	-5.2
CN(C(=O)Cn1nc2nc(Nc3ccc(F)cc3)ccn2c1=O)c1ccccc1	-4.67
Cc1ccc(NC(=O)Cn2nc3c4cc(-c5ccc(C)c(C)c5)nn4ccn3c2=O)cc1C	-9.03
Cc1cc(C)c(NC(=O)Cn2nc3c(Sc4ccccc4)nccn3c2=O)c(C)c1	-6.18
Cc1ccc(-c2ccc3nn(Cc4ccc5c(c4)OCO5)c(=O)n3n2)cc1C	-18.91
COCCCNC(=O)CSc1nnc2c(=O)n(Cc3ccccc3F)ccn12	-16.33
COc1ccccc1CNC(=O)CSc1nnc2c3cc(-c4ccc(C)cc4)nn3ccn12	-12.39
COc1ccc(NC(=O)Cn2nc3ccc(-c4ccccc4)nn3c2=O)cc1OC	0.88
Cc1nnc2c(S(=O)(=O)N(Cc3cccc(F)c3)c3ccc(C(C)C)cc3)cccn12	-6.4

Compound	Inhibition [%]
COc1ccc(-c2cc3c4nnc(SCC(=O)N(C)c5ccccc5)n4ccn3n2)cc1	-11.25
COc1ccccc1Cn1c(=O)c2sccc2n2c(=O)n(CC(=O)c3ccc(C)cc3C)nc12	-26.25
CCOc1ccccc1NC(=O)Cn1nc2c(Sc3ccccc3)nccn2c1=O	-18.53
COc1ccccc1-n1ccn2c(SCc3ccccc3C)nnc2c1=O	-12.54
Cc1nnc2c(S(=O)(=O)N(Cc3cccc(Cl)c3)c3ccc(F)c(F)c3)cccn12	-7.4
CC(=O)c1ccc(N2CCN(C(=O)CCc3nnc4c5cc(-c6ccccc6)nn5ccn34)CC2)cc1	-8.28
COc1ccc(N(Cc2cccc(Cl)c2)S(=O)(=O)c2ccc3nnc(C)n3c2)cc1	-5.62
CCCNC(=O)CSc1nnc2c(=O)n(-c3ccc(F)cc3)ccn12	-15.58
COc1ccc(-c2cc3c4nn(CC(=O)Nc5ccc(C)c(F)c5)c(=O)n4ccn3n2)cc1	-7.43
CC(C)(C)Sc1ccc2nn(CC(=O)N3CCN(c4ccc(F)cc4)CC3)c(=O)n2n1	-8.43
COc1ccc(-c2cc3c4nnc(SCC(=O)Nc5cccc(C#N)c5)n4ccn3n2)cc1	-16.67
O=c1c2sccc2n2c(=O)n(Cc3ccc(Br)cc3)nc2n1Cc1cccs1	-28.37
COc1ccc(CCn2c(=O)c3sccc3n3c(=O)n(CC(=O)c4ccccc4)nc23)cc1OC	-38.41
Cc1ccc(-c2cc3c4nn(CC(=O)NC5CCCC5)c(=O)n4ccn3n2)cc1C	-13.73
Cc1cc2nn(CC(=O)Nc3ccc(F)cc3F)c(=O)n2c(Nc2ccc(F)c(C)c2)n1	-8.52
COc1ccc(-c2noc(Cn3nc4ccc(-c5ccccc5)nn4c3=O)n2)cc1OC	-11.77
CC(C)Cn1c(=O)c2sccc2n2c(=O)n(CC(=O)NC(C)(C)C)nc12	-15.87
COc1cccc(-c2nc(CSc3nc4ccccc4n4c(C(C)C)nnc34)c(C)o2)c1OC	-8.54
O=C(Cn1nc2nc(Nc3ccc(F)cc3)ccn2c1=O)N1CCOCC1	-13.19
CSc1cccc(NC(=O)Cn2nc3ccc(SC4CCCCC4)nn3c2=O)c1	-8.34

Reference: ChEMBL document CHEMBL4513146, “CO-ADD screening of Karazin Kharkiv National University (Ukraine) compounds”
